In PubChem BioAssay (NCI):
About 79,000 compounds went through this panel and 15% of them were active in at least one assay; those are over-represented in the sample as a whole. The source made the active and inactive calls. No stated cut-off is given here; in the data, active means growth inhibition above about 70%; inactive means the rest.

How the values were obtained:
[1] = NCI Yeast Anticancer Drug Screen. Data for the rad50 strain (AID 155);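 further: 0% = growth of vehicle-only cultures of the same strain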; conditions: S. cerevisiae rad50 strain growth inhibition; at 50.0 µM; active compounds read high
Method in brief: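 Vehicle-treated cultures provide the reference for the growth inhibition reported for compound-exposed, repair-deficient yeast.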

[2] = NCI Yeast Anticancer Drug Screen. Data for the mec2-1 strain (AID 157); conditions: S. cerevisiae mec2-1 strain, at 50.0 µM, active compounds read high
Method in brief: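 Vehicle-treated cultures served as reference for growth inhibition of compound-exposed mec2-1 yeast.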

[3] = NCI Yeast Anticancer Drug Screen. Data for the sgs1 mgt1 strain (AID 161);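 further: 0% = growth of cultures given vehicle only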; conditions: S. cerevisiae sgs1 mgt1 strain, at 50.0 µM, active compounds read high
Method in brief: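 Test agents were incubated with a DNA-repair-mutant yeast strain. Growth was then read and compared against vehicle-treated controls.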

[4] = NCI Yeast Anticancer Drug Screen. Data for the cln2 rad14 strain (AID 165);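 further: 0% = growth equal to vehicle treated cultures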; conditions: S. cerevisiae cln2 rad14 strain, at 50.0 µM, active compounds read high
Method in brief: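 Each compound was tested on cln2 rad14 yeast. Inhibition of growth was calculated against vehicle-exposed controls.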

[5] = NCI Yeast Anticancer Drug Screen. Data for the bub3 strain (AID 167); conditions: S. cerevisiae bub3 mutant strain, at 50.0 µM, active compounds read high
Method in brief: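 Mutant yeast screening strain plus compound; vehicle-treated cultures serve as the 0% inhibition reference.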

[6] = NCI Yeast Anticancer Drug Screen. Data for the mlh1 rad18 strain (AID 175); conditions: S. cerevisiae mlh1 rad18 strain growth inhibition; at 50.0 µM; active compounds read high
Method in brief: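 Vehicle-treated cultures served as the reference for growth inhibition in a yeast strain carrying DNA damage repair alterations exposed to each compound.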

Measured: growth inhibition

Cc1cccnc1C
inactive: [1] 16.9% | [2] -7.25% | [3] -16.2% | [4] 24.4% | [5] 14.4% | [6] 7.85%

COc1ccc(C2(C(OC)OC)NC(=O)N(Cc3ccccc3)C2=O)cc1 (centres undefined)
inactive: [1] 2.7% | [2] -10.6% | [3] -4.5% | [4] -49.4% | [5] -11.8% | [6] -10.3%

Nc1ccc(C(=O)Oc2ccc(OC(=O)c3ccccc3)cc2)cc1
inactive: [1] 9.7% | [2] 20.1% | [3] 18.9% | [4] -6.8% | [5] 0.4% | [6] 13.9%

CC(C)N(C(=O)C12C3C4C5C3C1(C(=O)N(C(C)C)C(C)C)C5(C#N)C42)C(C)C (centres undefined)
inactive: [1] 22.6% | [2] 3.65% | [3] 5.6% | [4] 13.7% | [5] 13.4% | [6] 4.2%

FC(F)(F)C1(C(F)(F)F)OI2(Br)(OC(C(F)(F)F)(C(F)(F)F)c3ccccc32)c2ccccc21
inactive: [1] -6.05% | [2] -0.25% | [3] -11.2% | [4] 21.2% | [5] -5.3% | [6] 27.1%

COc1ccc(C2=CC(=O)C(C)(C#N)CC2)cc1 (centres undefined)
inactive: [1] 3.9% | [2] 25.9% | [3] -4% | [4] 25.1% | [5] 34% | [6] 4.8%

CCOC(=O)c1sc(N)nc1O
inactive: [1] -5.5% | [2] -0.3% | [3] -3.75% | [4] 5.85% | [5] 6.25% | [6] -8.8%

CCCCCCOC(=O)C[C@H]1C[C@H](C(=O)OCCCCCC)C1(C)C
inactive: [1] -4.45% | [2] -15.6% | [3] 1.8% | [4] -36.6% | [5] -21.1% | [6] -7.3%

CCN(CC)CCOc1ccc(C)c2c1C(=O)CC2
inactive: [1] -27.6% | [2] -9.2% | [3] -8.45% | [4] -8.7% | [5] 21.4% | [6] -23.6%

O=c1[nH]c(NCc2ccncc2)nc2nc[nH]c12
inactive: [1] 10.2% | [2] -3.8% | [3] -14.8% | [4] 3.1% | [5] -21.1% | [6] -52%

Cc1cc(=O)oc2c(C(=O)/C=C/N(C)C)c(O)ccc12
inactive: [1] -29.9% | [2] 4.1% | [3] 7.85% | [4] 0.25% | [5] 9.95% | [6] 7.7%

Cc1nc2cc([N+](=O)[O-])ccc2c(NCCCN(C)C)c1C
inactive: [1] 6.6% | [2] 8.35% | [3] 7.25% | [4] -1.45% | [5] -3.5% | [6] -39.6%

COc1ccccc1-n1nnc2c(N)nc(N)nc21
inactive: [1] 7.05% | [2] -12.2% | [3] -13.2% | [4] 4.05% | [5] -22.1% | [6] -9.25%

COC(=O)c1nc(=S)[nH]c(C(=O)OC)c1C(=O)c1ccc(C)cc1
inactive: [1] -3.7% | [2] -7.15% | [3] 5.75% | [4] -14% | [5] 10.6% | [6] 21.4%

c1ccc(N=C2SC(=NC3CCCCC3)N(C3CCCCC3)C2=Nc2ccccc2)cc1
inactive: [1] 3.35% | [2] -18.9% | [3] -0.05% | [4] 9.1% | [5] -4.9% | [6] -29.3%

O=c1n(-c2ccccc2)c(=O)n2c(-c3ccccc3)c(-c3ccccc3)n12
inactive: [1] 38.5% | [2] -23.7% | [3] -36.5% | [4] -12.6% | [5] -23.6% | [6] -30.8%

CC1=C(C(=O)Nc2ccccc2)C(c2ccc(C3C(C(=O)Nc4ccccc4)=C(C)NC(C)=C3C(=O)Nc3ccccc3)cc2)C(C(=O)Nc2ccccc2)=C(C)N1
active: [1] 70% | [2] 71.6% | [5] 82.5% | [6] 84.8%
inactive: [3] 53% | [4] 41.5%

CCOP(=O)(O)C1CC2C3CC=C4CC(O)CCC4(C)C3CCC2(C)C1C(C)=O (centres undefined)
inactive: [1] 15.9% | [2] -3.25% | [3] -0.55% | [4] -14.4% | [5] -2% | [6] 3.5%

COc1ccc(C2OCCC(C)O2)cc1OC (centres undefined)
inactive: [1] -14.6% | [2] -12.8% | [3] -19.7% | [4] -48.8% | [5] -33.5% | [6] -14.8%

CN(C)c1ccccc1C1CCCCCC1O (centres undefined)
inactive: [1] 15.8% | [2] 6.1% | [3] 17.9% | [4] 20.1% | [5] -22.3% | [6] 8.95%

COC(=O)CC1(O)C(C=C(C)C)C(C(=O)OC)C(=O)C(C(=O)OC)C1C(=O)OC (centres undefined)
inactive: [1] -10.8% | [2] -7.15% | [3] -28.9% | [4] -3.5% | [5] -32.2% | [6] -1.25%

O=C(O)CNCc1ccc(F)cc1
inactive: [1] -1.85% | [2] -10% | [3] -14.7% | [4] -74.4% | [5] 13.2% | [6] -5.9%

O=[N+]([O-])c1ccc(I)c(I)c1
inactive: [1] -20.8% | [2] -3.8% | [3] 0.1% | [4] -43.2% | [5] -0.45% | [6] 7.85%

Cc1nc(C)c(N2CCN(C(=O)NC(CCC(=O)O)C(=O)O)CC2)c(=O)[nH]1 (centres undefined)
inactive: [1] -80.7% | [2] 8.95% | [3] -28.3% | [4] 18.4% | [5] -1.25% | [6] -40.6%

CN(/N=C/c1ccccn1)C1=NCCN1
inactive: [1] -23.9% | [2] -29.4% | [3] -31.2% | [4] 2.75% | [5] 6.55% | [6] -21.4%

CCOC(=O)C1=C(O)C(=O)N(Cc2ccccc2)C1
inactive: [1] -4.65% | [2] -29.6% | [3] 14.3% | [4] -0.7% | [5] 49.5% | [6] -23.8%

CC(C)(C)c1ccc2c(c1)C(C)(C)CCC2(C)C
inactive: [1] 12.8% | [2] 0.8% | [3] 3.05% | [4] -52.6% | [5] 8.3% | [6] 19.2%

O=C(c1ccccc1)c1ccc(C(=O)c2ccccc2)cc1
inactive: [1] -0.35% | [2] -1.85% | [3] -19.2% | [4] -6.15% | [5] -9.35% | [6] -19.3%

CCc1c(C)nc2cc(-c3cc(C)n4c(=O)c(CC)c(C)nc4c3)cc(C)n2c1=O
inactive: [1] 1.6% | [2] 9.95% | [3] -12.7% | [4] 1.2% | [5] 3.2% | [6] 3.95%

Nc1c(Cl)cccc1C(=O)c1ccccc1C(=O)O
inactive: [1] -9.8% | [2] 4.8% | [3] 5.4% | [4] -14.8% | [5] 1% | [6] -3.15%

CCCCC(CC)COC(=O)C(C)CCC (centres undefined)
inactive: [1] 4.65% | [2] -1.1% | [3] -2.4% | [4] -27.7% | [5] 17.9% | [6] 5%

CC1(C)CC(C)(OC(=O)c2ccccc2)N=N1 (centres undefined)
inactive: [1] 14.6% | [2] -11.1% | [3] 20.1% | [4] -16.4% | [5] 4.35% | [6] 11.1%

COc1cccc(C(=O)NNC(=O)c2ccc3ccccc3c2)c1
inactive: [1] 13.2% | [2] 4.55% | [3] -2.45% | [4] 6.55% | [5] 3.9% | [6] 7.95%

c1ccc(C2=NOCC3(c4ccccc4)OC23)cc1 (centres undefined)
inactive: [1] 7.85% | [2] 11.8% | [3] 20.7% | [4] -14.8% | [5] 14.2% | [6] 11.3%

CN(C)c1ccc(/C=c2\sc3nc4ccccc4n3c2=O)cc1
inactive: [1] -8.75% | [2] -32.3% | [3] -13.1% | [4] -15.3% | [5] -16.5% | [6] -21.4%

Cc1ccc2cccc(-c3cccc4ccccc34)c2n1
inactive: [1] 5.3% | [2] 7.9% | [3] 3.4% | [4] -0.05% | [5] -2.35% | [6] 28.8%

CC(=O)OCC1OC(n2c(O)c(/C=C3\C=Nc4ccccc43)sc2=S)C(OC(C)=O)C(OC(C)=O)C1OC(C)=O (centres undefined)
inactive: [1] 20.4% | [2] -11.7% | [3] -15.4% | [4] 18.9% | [5] -3.5% | [6] 4.9%

OCCSCCCSCCO
inactive: [1] 17.9% | [2] -4.8% | [3] -23% | [4] 3.5% | [5] 1.1% | [6] -4.8%

Clc1ccc(-c2ccncc2)cc1
inactive: [1] 17.1% | [2] -9.15% | [3] 7.2% | [4] -69.7% | [5] 13.1% | [6] 5.7%
